Measured values: PubChem BioAssay (Tox21)
Records with an inconclusive call do not appear. A call without a number means that no potency is given here. Active and inactive are the calls of the source. Calls follow the shape of the dose curve; as a rule, active = well fitted cell-killing curve with a large enough effect in the repeat runs; inconclusive = weak or mixed curves, or effect the other way; inactive = flat fitted curve, though single readings scatter.

Assay: qHTS assay to identify small molecule agonists of the constitutive androstane receptor (CAR) signaling pathway - cell viability counter screen (AID 1224836); also: nearly all actives have a fitted effect of over 45% in size
Settings: HepG2-CYP2B6-hCAR viability, CellTiter-Fluor, 23 h, PK11195 added to every well; series mostly up to 92.4 µM
How it was run: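 Viability read-out: CellTiter-Fluor fluorescence after 23 h compound exposure at 37 C/5% CO2 in double-stable HepG2-CYP2B6-hCAR cells, with PK11195 present at 0.75 uM final; compounds tested in 15-point titration.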

SMILES | Potency
CCC1(CCC(C)C)C(=O)NC(=O)NC1=O | inactive
Clc1ccccc1 | inactive
CCCCC1C(=O)NC(=O)N(C2CCCCC2)C1=O (centres undefined) | inactive
C[C@H](N)[C@H](O)c1ccc(O)c(O)c1 | inactive
CCCN(CCC)c1c([N+](=O)[O-])cc(C(C)C)cc1[N+](=O)[O-] | inactive
CCOC(C(=O)OCCN(C)C)(c1ccccc1)c1ccccc1 | inactive
O=C=NC1CCCCC1 | inactive
CCOP(=S)(OCC)SCSc1cc(Cl)ccc1Cl | inactive
CCCCCCCCCCCCN(C)C | inactive
O=C(O)c1cc(I)cc(I)c1I | inactive
CN1C(=O)CN=C(c2ccccc2)c2cc([N+](=O)[O-])ccc21 | inactive
CCOP(=S)(OCC)Oc1ccc(S(C)=O)cc1 (centres undefined) | inactive
CC(C)(c1ccccc1)c1cc(-n2nc3ccccc3n2)c(O)c(C(C)(C)c2ccccc2)c1 | inactive
Cc1nnc(-c2ccccc2)c(=O)n1N | inactive
O=CC=O | inactive
CCC1(CC)C(=O)NC(=O)NC1=O | inactive
CC(Cl)C(=O)O (centres undefined) | inactive
O=S(=O)(Cl)Cl | inactive
COc1ccc(C(O)(c2cncnc2)C2CC2)cc1 (centres undefined) | inactive
O=C(O)CCCOc1ccc(Cl)cc1Cl | inactive

SMILES | Potency
O=C1CC[C@@]2(O)[C@H]3Cc4ccc(O)c5c4[C@@]2(CCN3CC2CC2)[C@H]1O5 | inactive
C=CCSSCC=C | inactive
Nc1ccccc1C(=O)OCC(O)CO (centres undefined) | inactive
FC(F)OC(F)(F)C(F)Cl (centres undefined) | inactive
COCc1cnc(C2=NC(C)(C(C)C)C(=O)N2)c(C(=O)O)c1 (centres undefined) | inactive
Nc1cc(Cl)cc(C(=O)O)c1Cl | inactive
CCCCC#N | inactive
CC1(C)CC(=O)CC(C)(C)N1[O] | inactive
CCCCCCCCCCCCCCCl | inactive
FC(Cl)(Cl)C(F)(Cl)Cl | inactive
CC(C)(C)OOC(C)(C)CCC(C)(C)OOC(C)(C)C | inactive
ClCc1ccccc1Cl | inactive
c1ccc2sc(SNC3CCCCC3)nc2c1 | inactive
O=S(=O)(c1ccccc1)c1ccccc1 | inactive
O=C(O)C(Cl)(Cl)Br | inactive
N#CC(C#N)=Cc1ccc(O)c(O)c1 | inactive
O=C(O)C(F)(F)C(F)(F)C(F)(F)C(F)(F)C(F)(F)F | inactive
C=CCc1ccc(OC(=O)Cc2ccccc2)c(OC)c1 | inactive
C[C@H]1O[C@H](OC2[C@@H](O)[C@@H](O)C(O)[C@H](O)[C@H]2O)[C@@H](N)C[C@@H]1N=C(N)C(=O)O (some centres undefined) | inactive
